ABHD5-PLIN5 inh: ABHD5-PLIN5 interaction inhibitors, primary screen, cell lysate, split luciferase complementation, luminescence | Perilipin-5 (Homo sapiens) + 1-acylglycerol-3-phosphate O-acyltransferase ABHD5 (Homo … | Split G. princeps luciferase complementation, 4 h | inhibition, % at 4 µM | 360,000 compounds, 0.78% hits;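 active = inhibition above the mean inhibition across every tested compound plus 3 SD, cut at about 22% in these data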
Exocytosis inh: LAMP-1 surface exposure blockers, TALL-104 cells – cell-based, flow cytometry, MLPCN library, primary screen | inhibition, % at 10 µM | 360,000 compounds, 0.66% hits | AID 651702, 2012 | TALL-104 LAMP-1 surface exposure; cells stimulated with thapsigargin and PMA;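 active = inhibition above about 55%, limit read from the data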
Rce1 inh: yeast Rce1p protease inhibitors, primary screen, biochemical, fluorescence, cell-free homogeneous; CAAX prenyl protease 2 (Saccharomyces cerevisiae (strain ATCC 204508 / S288c)), Q03530; yeast membranes, quenched prenylated peptide cleavage fluorescence; calls only; 290,000 compounds, 0.27% hits; AID 2563, 2010;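 active = fall in fluorescence gain of 50% or more versus controls, with final raw signal at or below 3038400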
Target sequence (Q03530 whole entry, looked up): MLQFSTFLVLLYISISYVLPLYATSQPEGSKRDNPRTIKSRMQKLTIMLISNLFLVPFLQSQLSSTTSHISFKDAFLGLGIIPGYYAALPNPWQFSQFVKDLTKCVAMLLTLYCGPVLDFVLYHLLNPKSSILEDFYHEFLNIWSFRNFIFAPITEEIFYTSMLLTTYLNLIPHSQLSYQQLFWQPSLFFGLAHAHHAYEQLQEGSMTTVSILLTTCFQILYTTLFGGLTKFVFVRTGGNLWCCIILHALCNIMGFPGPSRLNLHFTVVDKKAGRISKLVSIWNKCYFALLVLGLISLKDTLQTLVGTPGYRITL
PfM18AAP inh-1: PfM18AAP inhibitors, malaria aminopeptidase, primary screen, biochemical, QFRET, recombinant enzyme | inhibition, % at 7.35 µM | 290,000 compounds, 1.2% hits | H-Glu-NHMec fluorogenic cleavage | AID 1822, 2009;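 active = inhibition above the campaign mean inhibition over all tested compounds plus 3 SD, cut at about 28% in these data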
Platelet DG rel: inhibitors of platelet dense granule secretion, primary screen, cell-based, MLPCN, human platelets | human platelet-rich plasma, SFLLRN dense granule ATP release, luminescence | inhibition, %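 (compounds screened at 7.5 µM in platelet-rich plasma)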 | 300,000 compounds, 0.22% hits;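 active = mean replicate score, as percent of positive control, at or above 50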
PfM18AAP inh-2: PfM18AAP inhibitors, malaria aminopeptidase, confirmation, biochemical, QFRET, recombinant enzyme, triplicate | inhibition, % at 7.35 µM | H-Glu-NHMec fluorogenic cleavage | shares compounds with PfM18AAP inh-1 | 2,400 compounds, 28% hits;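 active = mean inhibition over replicate wells above the hit cutoff set for the earlier primary screen, cut at about 29% in these data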
CTSL1 counter: cathepsin L1 inhibitors, retest, confirmation, counter-screen for PFM18AAP inhibitor project, biochemical, QFRET, triplicate | shares compounds with PfM18AAP inh-1 | purified cathepsin L1, Z-Leu-Arg-MCA fluorescence | inhibition, % at 5.96 µM | 2,400 tested, under 10 active;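 active = average inhibition across replicates above the hit cutoff set in the earlier primary screen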
Target sequence (P07711 whole entry, looked up): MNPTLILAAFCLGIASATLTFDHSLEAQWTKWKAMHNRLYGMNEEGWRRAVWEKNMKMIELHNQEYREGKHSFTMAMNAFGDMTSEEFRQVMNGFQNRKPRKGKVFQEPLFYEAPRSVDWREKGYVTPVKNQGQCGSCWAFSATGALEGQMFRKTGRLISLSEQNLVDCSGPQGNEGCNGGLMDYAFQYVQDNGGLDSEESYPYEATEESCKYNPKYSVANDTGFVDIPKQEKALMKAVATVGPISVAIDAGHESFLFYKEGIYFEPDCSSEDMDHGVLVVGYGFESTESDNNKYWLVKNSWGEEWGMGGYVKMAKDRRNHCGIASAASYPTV
Large screens that a line does not name were inactive (follow-up assays come after a bar, where shown). The list is not random: actives were taken first. Their share in the collection is about 2.6%.

Cc1cccc2c1N(C(=O)c1ccco1)C(C)(C)c1ssc(=S)c1-2	none
Cn1c(CSc2ncn[nH]2)nc2ccccc21	PfM18AAP inh-1 53.2 | PfM18AAP inh-2 inactive | CTSL1 counter inactive
CN(C)c1ccc(NC(=S)c2ccc3ccccc3n2)cc1	PfM18AAP inh-1 34.6 | PfM18AAP inh-2 inactive | CTSL1 counter inactive
O=C(COc1ccccc1)NNc1nc2c(F)cc(F)cc2s1	none
CN(CC(=O)Nc1ccc(SC(F)F)cc1)C1CCCCC1	none
Cc1cccc2sc(NNC(=O)C3=COCCO3)nc12	PfM18AAP inh-1 43 | PfM18AAP inh-2 inactive | CTSL1 counter inactive
Cc1ccc(S(=O)(=O)CCSc2nc(C)cc(C)c2C#N)cc1	none
Cc1ccc(-n2c(CCc3nc4ccccc4[nH]3)n[nH]c2=S)cc1	PfM18AAP inh-1 33 | PfM18AAP inh-2 inactive | CTSL1 counter inactive
Cc1ccc(C2CC(=O)NC(SCc3ccccc3)=C2C#N)cc1 (stereo not given)	none (no result: Rce1 inh)
Cc1ccc2c(c1)N(CC(=O)NCc1cccnc1)C(=O)CO2	PfM18AAP inh-1 81.2 | PfM18AAP inh-2 inactive | CTSL1 counter inactive
Cn1c(C(=O)O)cnc1Sc1ncc(C(F)(F)F)cc1Cl	none
N#CC[C@H](Cc1ccccc1)N1CCN(CCc2ccccc2)CCC1=O	PfM18AAP inh-1 33 | PfM18AAP inh-2 inactive | CTSL1 counter inactive
CN1c2ccccc2-c2nc3ccccc3n2C1c1ccccn1 (stereo not given)	Rce1 inh inconclusive
CCOc1ccc(/C=C/C(=O)c2ccccc2)cc1OC	none
COc1ccc2c(c1)c(C(=O)N/N=C/c1ccc(O)c(O)c1)c(C)n2C	PfM18AAP inh-1 51.4 | PfM18AAP inh-2 40.0 | CTSL1 counter inactive
O=C(COC(=O)c1ccccc1NC(=O)c1ccccc1)c1ccc([N+](=O)[O-])cc1	PfM18AAP inh-1 40 | PfM18AAP inh-2 inactive | CTSL1 counter inactive
COc1cccc(Nc2ccc(C(=O)O)cc2N)c1	Rce1 inh inconclusive
COc1ccc2nc(C)cc(SCC(=O)N/N=C/c3ccc(O)c(O)c3)c2c1	PfM18AAP inh-1 60.4 | PfM18AAP inh-2 63.5 | CTSL1 counter inactive
O=C1CCCC/C1=C\Nc1ccc(C(=O)O)c(O)c1	PfM18AAP inh-1 33.1 | PfM18AAP inh-2 inactive | CTSL1 counter inactive
NC(=O)NCCC1=CCCCC1	none
CC1=C(C(=O)N(C(C)C)C(C)C)CC(CC(=O)NCc2ccco2)C(=O)N1Cc1ccc(F)cc1 (stereo not given)	none (no result: Rce1 inh, PfM18AAP inh-1, Platelet DG rel)
CCCCCCSC1=C(C#N)C(c2ccccc2)CC(=O)N1 (stereo not given)	none
CCn1nc(C)c(CNC(=O)c2ccc(OC3CCN(Cc4ccccn4)CC3)cc2)c1C	none
O=C(N/N=C/c1cccc([N+](=O)[O-])c1)c1cc(-c2ccc3c(c2)OCO3)n[nH]1	none
COC(=O)CSc1nnc(C)c(=O)[nH]1	none
COc1ccc(-n2c(O)c(/C=N/Nc3nc(C)cc(C)n3)c3ccccc3c2=O)cc1OC	PfM18AAP inh-1 34.4 | PfM18AAP inh-2 inactive | CTSL1 counter inactive
CC(C)(C)c1nnc(N/N=C/c2ccccc2)n(N)c1=O	PfM18AAP inh-1 47 | PfM18AAP inh-2 inactive | CTSL1 counter inactive
CCOC(=O)N1CCc2c(sc(NC(=O)CN3CCOCC3)c2C#N)C1	none
Cc1nnc(N/N=C/c2ccc(-c3ccc(Br)cc3)o2)n1N	PfM18AAP inh-1 51 | PfM18AAP inh-2 inactive | CTSL1 counter inactive
COC(CNC(=O)CCc1c(C)nc2c(c(C)nn2-c2ccc(C)cc2)c1C)OC	none
COc1ccc(C(=O)COC(=O)c2ccc3c(c2)OCO3)c(OC)c1	none (no result: Rce1 inh, PfM18AAP inh-1, Platelet DG rel)
CCN(CC)c1ccc(C2C3CCCCC3(O)CCN2CC(=O)N2CCCCC2)cc1 (stereo not given)	PfM18AAP inh-1 49 | PfM18AAP inh-2 inactive | CTSL1 counter inactive
COc1ccc(/C=N/Nc2ncnc3c2[nH]c2ccccc23)c(OC)c1OC	PfM18AAP inh-1 36 | PfM18AAP inh-2 inactive | CTSL1 counter inactive
Cc1ccc(NC(=O)NNS(=O)(=O)c2ccc(Br)cc2)cc1	none
Cc1c(C)n(Cc2ccccc2)c2ncnc(NN)c12	PfM18AAP inh-1 33.6 | PfM18AAP inh-2 inactive | CTSL1 counter inactive
COC(=O)c1ccccc1NC(=O)C/C(C)=N/NC(=O)CC#N	PfM18AAP inh-1 37.8 | PfM18AAP inh-2 inactive | CTSL1 counter inactive
O=C(Nc1ncc([N+](=O)[O-])s1)c1ccco1	none
Cc1cc(-c2ccc(/C=N/n3cnnc3)o2)c(C)c([N+](=O)[O-])c1	PfM18AAP inh-1 43.3 | PfM18AAP inh-2 inactive | CTSL1 counter inactive
Cc1cccc(-n2cc(-c3ccccc3)[nH]c2=S)c1	PfM18AAP inh-1 39.5 | PfM18AAP inh-2 inactive | CTSL1 counter inactive
COc1ccc(-c2[nH]c(-c3ccc4c(c3)OCO4)nc2-c2ccccc2)cc1	Rce1 inh inconclusive
O=C(O)/C=C/C(=O)NCc1cn(-c2ccccc2)nc1-c1cccc(Br)c1	PfM18AAP inh-1 36.1 | PfM18AAP inh-2 inactive | CTSL1 counter inactive
Oc1ccc(N2CCN(c3ccnc4cc(Cl)ccc34)CC2)cc1	PfM18AAP inh-1 38 | PfM18AAP inh-2 inactive | CTSL1 counter inactive
CCOc1ccc(Br)cc1C(=O)N/N=C/c1cccc(C)n1	none
O=C(COc1ccc(C(=S)N2CCOCC2)cc1Cl)Nc1ccccc1Cl	PfM18AAP inh-1 42 | PfM18AAP inh-2 inactive | CTSL1 counter inactive
CCCC(C)c1nnc(NC(=O)C2CC(=O)N(CCc3ccc(F)cc3)C2)s1 (stereo not given)	PfM18AAP inh-1 40.6 | PfM18AAP inh-2 inactive | CTSL1 counter inactive
NC(=S)Nc1cccc2cccnc12	PfM18AAP inh-1 32 | PfM18AAP inh-2 inactive | CTSL1 counter inactive
COc1ccc2nc(NC(=O)c3ccccc3C(=O)O)sc2c1	none
COc1cc([N+](=O)[O-])ccc1-c1ccc(/C=N\n2cnnc2)o1	PfM18AAP inh-1 44.5 | PfM18AAP inh-2 inactive | CTSL1 counter inactive
O=C(NNc1nc2cc3c(cc2s1)OCO3)c1ccc(F)cc1	PfM18AAP inh-1 42.1 | PfM18AAP inh-2 inactive | CTSL1 counter inactive
O=C(NCCOC(=O)C1COc2ccccc2O1)C1COc2ccccc2O1 (stereo not given)	none
NC(=O)c1ccc(N2CCN(c3ccccc3O)CC2)c([N+](=O)[O-])c1	PfM18AAP inh-1 36 | PfM18AAP inh-2 inactive | CTSL1 counter inactive
Cc1cc(NC(=O)CSc2nnc(-c3ccco3)o2)no1	PfM18AAP inh-1 47.0 | PfM18AAP inh-2 inactive | CTSL1 counter inactive

Bioassay records deposited in PubChem BioAssay by several laboratories.
